# Results published in article PMC7862700, “An all-to-all approach to the identification of sequence-specific readers for epigenetic DNA modifications on cytosine”.
# How the values were obtained:
# Assay in all cases: DAPPL (digital affinity profiling via proximity ligation, sequencing); 10 mM Tris-HCl pH 7.5, 50 mM NaCl, 1 mM DTT, 4% glycerol, room temperature, 30 min; GST-TFs on glutathione beads, 16-mer random dsDNA library, 0.1% formaldehyde crosslink after washing; high values mean tight binding
# Conditions in all cases: protein: recombinant; tags: N-terminal GST; dsDNA, one strand shown
# [1] = biological target: T1, FLI1 (Homo sapiens, UniProt Q01543 1-452)
# T1 sequence: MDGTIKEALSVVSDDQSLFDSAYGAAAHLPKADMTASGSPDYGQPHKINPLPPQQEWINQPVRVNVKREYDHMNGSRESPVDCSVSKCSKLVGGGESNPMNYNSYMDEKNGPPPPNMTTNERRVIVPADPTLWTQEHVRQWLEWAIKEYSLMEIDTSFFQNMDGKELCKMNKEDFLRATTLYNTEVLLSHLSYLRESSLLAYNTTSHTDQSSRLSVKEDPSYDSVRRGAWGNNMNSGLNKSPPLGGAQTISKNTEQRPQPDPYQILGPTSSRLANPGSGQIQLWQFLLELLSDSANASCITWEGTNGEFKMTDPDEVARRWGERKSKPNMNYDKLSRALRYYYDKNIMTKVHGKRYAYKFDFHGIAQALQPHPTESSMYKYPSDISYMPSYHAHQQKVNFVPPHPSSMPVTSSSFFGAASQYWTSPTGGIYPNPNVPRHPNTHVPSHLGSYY
# Summary of the method: (§1)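 GST fusions of human transcription factors were expressed in yeast and captured with glutathione beads. Once given DNA barcodes and pooled alongside a tag-only sample, they were incubated for 30 min at room temperature with 200 nmole of a random double-stranded 16-mer DNA library in Tris/NaCl/DTT/glycerol buffer, then washed, crosslinked (0.1% formaldehyde), proximity-ligated, PCR-amplified and sequenced on an Illumina NextSeq500. The binding signal of each hexamer is its read frequency for a factor divided by its frequency for the tag-only sample.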
# [2] = biological target: T2, ELK1 (Homo sapiens, UniProt P19419 1-428)
# T2 sequence: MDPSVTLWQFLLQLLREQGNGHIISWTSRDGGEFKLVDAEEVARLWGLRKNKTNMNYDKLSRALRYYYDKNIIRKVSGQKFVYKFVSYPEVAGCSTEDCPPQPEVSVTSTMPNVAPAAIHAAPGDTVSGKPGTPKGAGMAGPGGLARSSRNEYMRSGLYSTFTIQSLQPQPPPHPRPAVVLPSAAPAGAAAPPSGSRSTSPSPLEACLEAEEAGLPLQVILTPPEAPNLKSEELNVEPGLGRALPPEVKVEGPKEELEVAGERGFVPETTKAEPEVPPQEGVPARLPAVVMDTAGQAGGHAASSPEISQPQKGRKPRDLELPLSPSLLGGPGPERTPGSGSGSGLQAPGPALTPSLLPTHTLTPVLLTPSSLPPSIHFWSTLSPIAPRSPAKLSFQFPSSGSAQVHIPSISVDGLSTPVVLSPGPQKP
# Summary of the method: as §1
# [3] = biological target: T3, GABPA (Homo sapiens, UniProt Q06546 1-454)
# T3 sequence: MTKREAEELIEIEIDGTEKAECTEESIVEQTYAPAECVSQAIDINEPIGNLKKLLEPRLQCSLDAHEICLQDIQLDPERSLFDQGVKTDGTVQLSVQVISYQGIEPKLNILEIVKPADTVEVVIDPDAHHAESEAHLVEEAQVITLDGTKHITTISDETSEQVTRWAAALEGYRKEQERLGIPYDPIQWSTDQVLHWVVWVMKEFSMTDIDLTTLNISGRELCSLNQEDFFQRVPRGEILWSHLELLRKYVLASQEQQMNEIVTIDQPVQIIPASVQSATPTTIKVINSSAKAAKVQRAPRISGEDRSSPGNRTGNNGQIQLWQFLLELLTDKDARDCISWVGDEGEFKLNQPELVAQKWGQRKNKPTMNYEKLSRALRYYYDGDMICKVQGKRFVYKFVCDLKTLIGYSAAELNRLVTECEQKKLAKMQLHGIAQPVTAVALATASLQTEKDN
# Summary of the method: as §1
# [4] = biological target: T4, ERG (Homo sapiens, UniProt P11308 1-479)
# T4 sequence: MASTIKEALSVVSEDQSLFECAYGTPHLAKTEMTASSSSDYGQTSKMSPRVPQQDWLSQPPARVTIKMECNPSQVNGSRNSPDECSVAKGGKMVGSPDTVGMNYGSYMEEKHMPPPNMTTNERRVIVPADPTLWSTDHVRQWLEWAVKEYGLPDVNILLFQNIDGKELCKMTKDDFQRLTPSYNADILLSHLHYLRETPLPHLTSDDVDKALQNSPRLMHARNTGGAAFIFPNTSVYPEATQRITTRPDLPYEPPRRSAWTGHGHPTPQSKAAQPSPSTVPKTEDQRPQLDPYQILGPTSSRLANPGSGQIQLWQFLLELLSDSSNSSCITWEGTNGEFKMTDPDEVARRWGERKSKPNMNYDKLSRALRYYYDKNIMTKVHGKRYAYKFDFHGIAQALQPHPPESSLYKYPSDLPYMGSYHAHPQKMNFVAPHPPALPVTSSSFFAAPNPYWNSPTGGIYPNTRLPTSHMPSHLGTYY
# Summary of the method: as §1
# [5] = biological target: ELF1 (Homo sapiens, UniProt P32519 1-619)
# Summary of the method: as §1
# [6] = biological target: T5, EHF (Homo sapiens, UniProt Q9NZC4 1-300)
# T5 sequence: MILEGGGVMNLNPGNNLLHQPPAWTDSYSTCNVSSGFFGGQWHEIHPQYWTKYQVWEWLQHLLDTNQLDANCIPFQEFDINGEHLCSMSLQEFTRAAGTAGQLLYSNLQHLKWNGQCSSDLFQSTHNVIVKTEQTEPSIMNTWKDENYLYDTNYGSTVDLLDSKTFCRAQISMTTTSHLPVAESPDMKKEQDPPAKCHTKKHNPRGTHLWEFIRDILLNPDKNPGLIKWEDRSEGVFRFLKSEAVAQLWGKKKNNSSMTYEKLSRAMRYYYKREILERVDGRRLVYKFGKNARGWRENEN
# Summary of the method: as §1
# [7] = biological target: SPI1 (Homo sapiens, UniProt P17947 1-270)
# Summary of the method: as §1
# [8] = biological target: SPIB (Homo sapiens, UniProt Q01892 1-262)
# Summary of the method: as §1
# [9] = biological target: T6, ELK3 (Homo sapiens, UniProt P41970 1-407)
# T6 sequence: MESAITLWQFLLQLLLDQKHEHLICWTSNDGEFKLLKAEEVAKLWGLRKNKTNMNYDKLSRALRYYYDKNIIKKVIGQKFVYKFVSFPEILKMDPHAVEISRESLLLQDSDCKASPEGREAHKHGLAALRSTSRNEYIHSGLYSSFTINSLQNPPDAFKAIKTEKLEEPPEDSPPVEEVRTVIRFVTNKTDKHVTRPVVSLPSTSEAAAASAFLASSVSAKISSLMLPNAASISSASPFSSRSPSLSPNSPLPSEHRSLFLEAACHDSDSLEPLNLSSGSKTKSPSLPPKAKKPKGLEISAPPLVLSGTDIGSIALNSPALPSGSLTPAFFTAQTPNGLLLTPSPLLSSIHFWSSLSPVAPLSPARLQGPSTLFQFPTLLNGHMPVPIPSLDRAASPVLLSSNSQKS
# Summary of the method: as §1
# Sequence of ELF1 (P32519 whole entry): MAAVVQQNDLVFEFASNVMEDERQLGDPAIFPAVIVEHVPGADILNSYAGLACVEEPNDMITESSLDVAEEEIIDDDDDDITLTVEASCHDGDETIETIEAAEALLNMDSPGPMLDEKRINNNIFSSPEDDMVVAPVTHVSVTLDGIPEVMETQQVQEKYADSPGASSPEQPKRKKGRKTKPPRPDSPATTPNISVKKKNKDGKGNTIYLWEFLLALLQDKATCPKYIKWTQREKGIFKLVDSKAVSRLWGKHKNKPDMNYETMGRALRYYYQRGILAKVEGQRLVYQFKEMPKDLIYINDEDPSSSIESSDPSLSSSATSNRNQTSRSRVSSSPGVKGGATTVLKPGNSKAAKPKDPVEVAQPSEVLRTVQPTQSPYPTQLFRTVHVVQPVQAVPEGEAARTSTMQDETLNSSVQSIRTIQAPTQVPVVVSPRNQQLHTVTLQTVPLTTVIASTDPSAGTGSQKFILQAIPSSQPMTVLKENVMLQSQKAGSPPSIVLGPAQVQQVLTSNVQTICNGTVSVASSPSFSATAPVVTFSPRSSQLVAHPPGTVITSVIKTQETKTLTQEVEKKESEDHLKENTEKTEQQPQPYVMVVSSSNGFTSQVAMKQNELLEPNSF
# Sequence of SPIB (Q01892 whole entry): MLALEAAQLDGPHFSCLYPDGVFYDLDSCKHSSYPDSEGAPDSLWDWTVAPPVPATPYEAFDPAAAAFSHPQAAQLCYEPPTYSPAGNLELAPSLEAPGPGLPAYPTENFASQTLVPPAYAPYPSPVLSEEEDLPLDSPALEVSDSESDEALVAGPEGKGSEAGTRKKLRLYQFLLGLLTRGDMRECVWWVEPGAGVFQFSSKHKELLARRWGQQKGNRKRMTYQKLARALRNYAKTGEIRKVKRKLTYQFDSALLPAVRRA
sequence,measurement,setting,value
ATCTTC,binding signal,[1],"1.68 fold enrichment (6-mer frequency, TF over GST control)"
same,binding signal,[2],"1.52 fold enrichment (6-mer frequency, TF over GST control)"
same,binding signal,[3],"1.48 fold enrichment (6-mer frequency, TF over GST control)"
same,binding signal,[4],"1.51 fold enrichment (6-mer frequency, TF over GST control)"
same,binding signal,[5],"1.64 fold enrichment (6-mer frequency, TF over GST control)"
same,binding signal,[6],"1.46 fold enrichment (6-mer frequency, TF over GST control)"
same,binding signal,[7],"1.52 fold enrichment (6-mer frequency, TF over GST control)"
same,binding signal,[8],"1.6 fold enrichment (6-mer frequency, TF over GST control)"
same,binding signal,[9],"1.59 fold enrichment (6-mer frequency, TF over GST control)"
